Results taken from article PMC5540273 (PLoS ONE, 2017).

Columns and labels:
Conditions in all cases: concentration: 1 μM, replicates: in singlicate; n = 1
[1] = system: FGFR4
[2] = system: FGR
[3] = system: FLT1
[4] = system: FLT3-autoinhibited
[5] = system: FLT3
[6] = system: FLT4
[7] = system: FRK
[8] = system: FYN
[9] = system: GAK
[10] = system: T1, GCN2(Kin.Dom.2,S808G)
T1 construct: gene EIF2AK4

[11] = system: GRK1
[12] = system: T2, GRK2
T2 construct: gene ADRBK1

[13] = system: T3, GRK3
T3 construct: gene ADRBK2

[14] = system: GRK4
[15] = system: GRK7
[16] = system: GSK3A
[17] = system: GSK3B
[18] = system: T4, HASPIN
T4 construct: gene GSG2

[19] = system: HCK
[20] = system: HIPK1
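Also: KINOMEscan kinase panel screen.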

| Structure (SMILES) | %Inh [1] | %Inh [2] | %Inh [3] | %Inh [4] | %Inh [5] | %Inh [6] | %Inh [7] | %Inh [8] | %Inh [9] | %Inh [10] | %Inh [11] | %Inh [12] | %Inh [13] | %Inh [14] | %Inh [15] | %Inh [16] | %Inh [17] | %Inh [18] | %Inh [19] | %Inh [20] |
| --- | --- | --- | --- | --- | --- | --- | --- | --- | --- | --- | --- | --- | --- | --- | --- | --- | --- | --- | --- | --- |
| CCc1nc(-c2cccc(C)c2)c(-c2ccnc(NC(=O)c3ccccc3)c2)s1 | 0% | 35% | 0% | 1% | 0% | 8% | 0% | 0% | 33% | 0% | 0% | 25% | 7% | 0% | 17% | 0% | 0% | 0% | 27% | 25% |
| COc1ccc(Nc2nccc(N3CCC(NC(=O)c4cccc(NC(C)=O)c4)C3)n2)cc1 (centres unmarked) [GSK1379732] | 3% | 27% | 23% | 0% | 0% | 6% | 0% | 0% | 16% | 9% | 0% | 2% | 49% | 0% | 0% | 4% | 0% | 46% | 0% | 0% |
| OCCOCCn1ccc2ncnc(Nc3ccc(Oc4cccc(Cl)c4)c(Cl)c3)c21 | 0% | 2% | 0% | 0% | 0% | 0% | 0% | 0% | 0% | 0% | 9% | 0% | 0% | 0% | 0% | 9% | 0% | 0% | 9% | 16% |
| Fc1ccc(-c2ncn(CCCNCc3ccccc3)c2-c2ccncc2)cc1 | 0% | 17% | 0% | 0% | 0% | 22% | 0% | 0% | 0% | 0% | 12% | 0% | 0% | 12% | 5% | 8% | 28% | 12% | 7% | 25% |
| CCn1c(-c2ccncc2)nc2cnccc21 [SB-735216] | 11% | 3% | 4% | 20% | 15% | 5% | 0% | 19% | 13% | 12% | 11% | 4% | 63% | 45% | 24% | 9% | 30% | 57% | 7% | 10% |
| c1ccc(-c2ccc3c(-c4ccnc(Nc5ccc6c(c5)OCCO6)n4)cnn3n2)cc1 [GW818941] | 10% | 23% | 31% | 18% | 36% | 36% | 9% | 32% | 28% | 11% | 0% | 7% | 0% | 11% | 0% | 12% | 0% | 0% | 16% | 0% |
| CS(=O)(=O)CCNCc1ccc(-c2ccc3ncnc(Nc4ccc(OCc5ccccc5)c(Cl)c4)c3c2)o1.Cl [GW574783] | 0% | 9% | 26% | 0% | 11% | 0% | 0% | 14% | 0% | 16% | 2% | 1% | 20% | 0% | 0% | 8% | 1% | 30% | 18% | 0% |
| COc1ccc(NC(=O)Nc2ccc(C)c(-c3ccc(C(=O)Nc4ccncc4)cc3)c2)cc1 [GSK1398475] | 5% | 27% | 26% | 0% | 85% | 15% | 23% | 41% | 0% | 0% | 0% | 0% | 11% | 0% | 0% | 15% | 7% | 0% | 0% | 0% |
| O=C(Nc1ccccc1)Nc1ccc(Oc2ccc3nccn3n2)cc1 | 63% | 19% | 51% | 0% | 25% | 6% | 0% | 0% | 0% | 16% | 11% | 0% | 0% | 17% | 0% | 14% | 0% | 0% | 7% | 26% |
| COc1ccc(Nc2nccc(N3CCC(NC(=O)Nc4ccc5c(c4)OCO5)C3)n2)cc1 (centres unmarked) [GSK1379745] | 4% | 28% | 37% | 0% | 45% | 12% | 14% | 3% | 11% | 2% | 13% | 0% | 20% | 15% | 0% | 0% | 7% | 13% | 0% | 0% |
